Source: PubChem BioAssay (National Center for Advancing Translational Sciences (NCATS))
A selection: hits, their analogues and other compounds. The true share with any hit is near 0.41%.
aGal spleen mod: qHTS Assay for Inhibitors and Activators of Human alpha-Galactosidase From Spleen Homogenate; hit rate 0.008% among 240,000; Alpha-galactosidase A (Homo sapiens), P06280; human spleen homogenate, 4MU-alpha-Gal fluorescence, 40 min; Potency, µM (doses to about 80 µM), without a hit: at the highest dose activity change, negative = inhibition, most hits filed as inhibitors; AID 2107, 2009;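 note: potency is the fitted concentration of half-maximal effect; 0% = enzyme with vehicle and -100% = no enzyme basal signal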
Target sequence (P06280 32-429 limits assumed): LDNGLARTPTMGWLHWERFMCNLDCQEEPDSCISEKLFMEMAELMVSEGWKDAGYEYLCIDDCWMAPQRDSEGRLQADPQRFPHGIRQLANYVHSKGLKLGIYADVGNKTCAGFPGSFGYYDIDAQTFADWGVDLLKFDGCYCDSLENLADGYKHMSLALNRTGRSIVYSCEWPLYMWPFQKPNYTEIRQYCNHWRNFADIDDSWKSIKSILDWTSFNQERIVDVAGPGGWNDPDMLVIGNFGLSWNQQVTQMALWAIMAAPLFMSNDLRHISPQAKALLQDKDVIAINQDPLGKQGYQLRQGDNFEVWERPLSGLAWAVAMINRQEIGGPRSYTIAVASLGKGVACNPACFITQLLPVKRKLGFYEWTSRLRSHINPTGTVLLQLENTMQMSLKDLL
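qHTS titration in buffer at pH 5.0. Alpha-galactosidase activity in spleen homogenate was measured via 4-methylumbelliferone release from 1 mM fluorogenic substrate after 40 min at 37C and a pH 10 stop. AC50 came from Hill fits of control-normalized data.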
aGlu spleen mod: qHTS Assay for Inhibitors and Activators of Human alpha-Glucosidase From Spleen Homogenate; Potency, µM (titrated, usually from 79.9 µM), for the others: at the top dose activity change, negative = inhibition, most hits filed as inhibitors; Lysosomal alpha-glucosidase (Homo sapiens), P10253; hit rate 0.006% among 240,000; human spleen homogenate, 4-MU-alpha-glucoside fluorescence;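 note: potency is the fitted concentration of half-maximal effect; 0% = enzyme with vehicle and -100% = no enzyme basal signal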
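Compounds were titrated against alpha-glucosidase in spleen homogenate at pH 5.0, with 1 mM 4-methylumbelliferyl substrate for 40 min at 37 C. Reactions were quenched with pH 10 NaOH/glycine and fluorescence measured.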
GLA inh pH 4.5: qHTS Assay for Inhibitors of Human alpha-Galactosidase at pH 4.5 | Alpha-galactosidase A (Homo sapiens), P06280 | purified enzyme, 4-MU-alpha-Gal fluorescence, pH 4.5 | activity change, negative = inhibition, % at 105 µM | 230,000 tested, under 10 active | AID 1467, 2008;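 note: 0% = full activity with enzyme and -100% = basal without enzyme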
GAA glycogen: qHTS Assay for Inhibitors and Activators of Human alpha-Glucosidase Cleavage of Glycogen; Potency, µM (titrated, usually from 76.4 µM), for inactives: at the top dose activity change, negative = inhibition, most hits filed as inhibitors; hit rate 0.38% among 300,000; recombinant GAA, glycogen substrate, Amplex Red glucose oxidase fluorescence;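 note: potency is the fitted concentration of half-maximal effect; 0% = full enzyme reaction and -100% = no-enzyme basal signal; the screen sought inhibitors and activators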
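Natural-substrate format: glycogen cleavage by 4 nM human enzyme, glucose read by Amplex Red coupling (Ex 573, Em 610 nm). Normalized to enzyme and no-enzyme controls.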
GAA inhib: qHTS Assay for Inhibitors of Human alpha-Glucosidase as a Potential Chaperone Treatment of Pompe Disease; Lysosomal alpha-glucosidase (Homo sapiens), P10253; Potency, µM (series often up to 76.9 µM), for the others: at the top dose activity change, negative = inhibition, actives largely listed as inhibitors; purified human GAA, 4-MU-alpha-glucoside fluorescence; hit rate 0.005% among 200,000;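 note: potency is the fitted concentration of half-maximal effect; plate controls were uninhibited enzyme wells for no effect and no-enzyme background for full effect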
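Human enzyme at 4 nM with 400 uM 4-methylumbelliferyl-alpha-D-pyranoside, citrate/phosphate buffer pH 5.0, 0.005% Tween-20, 20 min at room temperature. Compounds up to 77 uM. 4-MU fluorescence (Ex 365/Em 440) read after NaOH/glycine stop; AC50 from Hill fit.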
N370S GC mod: qHTS Assay for Inhibitors and Activators of N370S glucocerebrosidase as a Potential Chaperone Treatment of Gaucher Disease; N370S GC spleen homogenate, 4MU-glucoside fluorescence; Lysosomal acid glucosylceramidase (Homo sapiens), P04062; Potency, µM (titrated, usually from 59.4 µM), for the others: at the highest dose activity change, negative = inhibition, usual class: inhibitors; hit rate 0.092% among 330,000;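 note: potency is the fitted concentration of half-maximal effect; 0% = full enzyme activity and -100% = no enzyme basal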
An asterisk follows results filed as active; ? = inconclusive; . = no result given; [ ] = dose if it differs, or a comment. Calls come from the whole dose curve; as a rule, active = well fitted curve in the direction sought with a large enough effect; inconclusive = small, poorly fitted or top-dose-only effect, or another doubt; inactive = no such curve, though single readings can be large; an effect the other way counts as inactive or inconclusive.

SMILES	aGal spleen mod	aGlu spleen mod	GLA inh pH 4.5	GAA glycogen	GAA inhib	N370S GC mod
COC(=O)c1cc(NCc2ccccc2F)ccc1N1CCOCC1	5.4%	6.4%	-9.7	?	-1.4%	3.5%
O=C(NCc1ccc(Cl)cc1)C1CCCN(c2nc3ccccc3n3cccc23)C1 (stereo not drawn)	.	.	.	-12.3%[76.3 µM]	.	.
FC(F)(F)c1cccc(NC(=S)NNC(=S)NCc2ccccc2)c1	-1.7%	-4.9%	-19.2	12.5µM*	?	6.6%
CC(C)C(c1nnnn1Cc1ccc(F)cc1)N1CCN(c2ccc(O)cc2)CC1 (stereo not drawn)	-11.2%	7.2%	-5.1	7.03µM*	14.1%	?
COc1ccc(C2=Nn3c(nnc3-c3ccccc3C)SC2)cc1	1.5%	-0.2%	.	.	.	8.0%
COc1ccc(O[C@H]2C=C[C@@H](c3ccccc3)O[C@@H]2CON=C(C)C)cc1	7.8%[17.5 µM]	-2.2%[17.4 µM]	.	.	.	-0.3%[12.8 µM]
C/C(=N\N1CCN(C2c3ccccc3-c3ccccc32)CC1)c1cccnc1	3.1%	-21.6%	2.0	31.6µM*	11.6%	8.1%
Oc1cnn(-c2ccccc2)c1	-2.2%	5.2%	6.2	19.8µM*	4.2%	1.4%
Cc1ccc(C)c(N2CCN(S(=O)(=O)c3ccc4[nH]c(=O)c(=O)[nH]c4c3)CC2)c1	23.7%	-12.6%	-0.5	-1.1%	-9.4%	12.6µM*
CN1c2ccccc2C(C)(C)[C@]12C=Cc1cc(O)ccc1O2	-4.2%	-5.9%	-3.3	7.88µM*	-4.5%	-22.3%
Cc1ccc(C)c(S(=O)(=O)Nc2ccc(O)cc2)c1	-2.9%	-4.2%	-1.8	12.5µM*	-1.4%	-4.2%
Cc1c2c(c(O)c3c(O)cccc13)C(=O)O[C@H]2C1C(N(C)C)C(O)=C(C(N)=O)C(=O)[C@H]1O (stereo partly drawn)	-8.9%	3.9%	.	.	.	-13.2%
Cc1ccc2occ(/C=N/NC(=O)c3ccc(O)cc3)c(=O)c2c1	.	.	.	-9.7%[76.3 µM]	.	1.5%
CCCCc1c(C)c(C#N)c2nc3ccccc3n2c1Nc1c(C)n(C)n(-c2ccccc2)c1=O	7.4%	-2.5%	4.0	?	5.2%	10.4%
COc1ccc(/C=N/NC(=O)C(=O)NCC2CCCO2)cc1 (stereo not drawn)	2.4%	-5.3%	11.5	-4.7%	-2.5%	1.1%
COc1ccc(C2SCC(=O)N2CCc2ccc(OC)c(OC)c2)cc1 (stereo not drawn)	5.4%	6.8%	?	5.62µM*	1.2%	-12.6%
O=C(CNC(=O)Cc1ccccc1)N=Nc1c(O)[nH]c2ccccc12	.	.	.	-3.0%	.	-7.9%
CCC(C)(C)n1nnnc1C(c1ccc2ncccc2c1)N1CCN(c2nc3ccccc3s2)CC1 (stereo not drawn)	-8.9%	-11.6%	-13.2	-1.0%	?	-0.5%
Cc1ccc2c(c1)c1c(n2CC(O)CNC2CCCCC2)CCCC1 (stereo not drawn)	-18.0%	-16.5%	1.5	-5.4%	?	-16.3%
CCNC(=S)Nc1ccc(N2CCCCC2)cc1	-6.0%	8.4%	3.7	?	-3.5%	2.4%
CC(C)NC(=S)N/N=C/c1c[nH]c2ccccc12	5.5%	6.7%	-13.4	-2.8%	-0.6%	25.9%
COc1ccc(NC2CC(=O)NC2=O)cc1 (stereo not drawn)	1.1%	-0.9%	13.9	11.2µM*	-4.0%	7.6%
Nc1ccccc1Nc1ccccc1	-6.1%	3.6%	0.2	?	1.7%	-3.6%
Cc1ccc(C(=O)c2oc3ccccc3c2NC(=O)c2nc(S(C)(=O)=O)ncc2Cl)cc1F	.	.	.	3.2%[76.3 µM]	.	.
Cc1ccc(Nc2ccc(N)cc2S(=O)(=O)O)cc1	6.4%	-2.8%	-7.5	?	-6.6%	-1.2%
SMILES	aGal spleen mod	aGlu spleen mod	GLA inh pH 4.5	GAA glycogen	GAA inhib	N370S GC mod
Fc1ccc(NC(=S)NCc2ccccc2)cc1	.	.	.	-10.5%[76.3 µM]	.	-1.3%
O=C(COc1cccc2cccnc12)N/N=C/c1ccccc1O	10.2%	2.1%	-3.5	2.7%	.	17.2%
CCOC(=O)c1ccc(Nc2cc(C)nc(-c3ccccc3)n2)cc1	.	.	.	-0.7%	.	1.41µM*
O=C1OCC(CO)(CO)N=C1NNc1ccc(Cl)c(Cl)c1	-10.5%	4.3%	3.2	35.5µM*	-5.3%	-4.7%
N#CC1=C(N)C2=C(N3CCCCC3)CCCC2C1(C#N)C#N (stereo not drawn)	0.4%	0.7%	-2.2	22.4µM*	-2.5%	-2.8%
O=C(O)c1cc(NCc2ccc3c(c2)OCO3)ccc1N1CCOCC1	7.8%	5.0%	5.4	4.97µM*	-0.5%	-9.4%
COc1ccc(C(=O)Nc2cccc(-c3nc4cccnc4s3)c2C)c(OC)c1	.	.	.	-11.5%[76.3 µM]	.	.
C=C1C[C@]23CC[C@H]4C(CO)(CO)C[C@@H](O)C[C@@]4(C)[C@@H]2CC[C@H]1C3	3.1%	0.2%	-2.0	.	.	-1.9%
CC(CCc1ccccc1)NC(=O)CN1CCN(Cc2ccccc2)C1=O (stereo not drawn)	-7.9%	-3.4%	-5.7	12.4%	5.1%	6.4%
Cc1cccc(CNc2ncc(-c3cccc([N+](=O)[O-])c3)n2C)c1	-2.4%	3.2%	2.8	?	-1.1%	-4.0%
COc1ccc(N(CC(=O)NC2CCCC2)S(=O)(=O)c2c(C)[nH]c(=O)[nH]c2=O)cc1	1.5%	-2.1%	0.0	-0.6%	-0.4%	8.91µM*
COCCCNC(=S)Nc1ccc(N2CCCCC2)cc1	-6.6%	1.9%	6.5	14.1µM*	1.6%	-1.6%
O=C1OCC(CO)(CO)N=C1NNc1cc(Cl)ccc1Cl	1.4%	-4.9%	0.3	8.91µM*	-10.0%	2.5%
CCOc1ccccc1NC(=O)CC1SC(=N)N(c2ccccc2)C1=O (stereo not drawn)	-2.5%	-2.2%	-3.1	23.5%	4.7%	6.3%
COc1cc(CNc2ccc(N3CCOCC3)cc2)cc(Br)c1OC	1.7%	-20.3%	-2.0	44.7µM*	3.0%	-9.9%
OCC1OC(C#Cc2ccccc2)C=CC1O (stereo not drawn)	-2.6%[17.5 µM]	-2.1%[17.4 µM]	.	.	.	4.2%[12.8 µM]
